Compound activity (PubChem)
HT1080 IDH1KD tx = kills HT-1080 cells with IDH1 knockdown | HT-1080 IDH1 knockdown viability, ATP luminescence, 48 h | Potency, µM (top dose mostly 46.1 µM), actives largely listed as cytotoxic | 360,000 tested, 2% active | AID 686971
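HT-1080-IDH1KD cells (IDH1 knocked down), 750/well in RPMI with 5% FBS, treated with compound 48 h at 37 degrees C. Viability by CellTiter-Glo luminescence, normalised to DMSO and no-cell wells; concentration-response curves classed.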
HT1080-NT tox = kills 2HG-producing HT-1080-NT fibrosarcoma cells; HT-1080-NT fibrosarcoma viability, CellTiter-Glo ATP luminescence, 48 h; Potency, µM (series often up to 46.1 µM), usual class: cytotoxic; 360,000 tested, 1.6% active;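 further: NT is the 2HG producing partner of a matched IDH1 knockdown line; nearly all actives have a fitted effect of over 55% in size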
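A 48-hour cytotoxicity screen used HT-1080-NT cells plated 2 hours before compound delivery. ATP-based CellTiter-Glo luminescence measured viability, normalized to DMSO and no-cell controls.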
KB-V1 cytotox = kills drug-selected multidrug resistant KB-V1 cells; KB-V1 MDR cells viability, CellTiter-Glo, 72 h; AID 1347076; Potency, µM (top dose mostly 46.1 µM), hits mostly cytotoxic; 400,000 tested, 3.4% active; further: nearly all actives have a fitted effect of over 60% in size
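Cytotoxicity toward P-gp-expressing KB-V1 cells was determined as loss of CellTiter-Glo luminescence after 72 h at 37 degrees C. Compounds were tested in quantitative HTS format across a concentration range, with curves fitted to normalized data.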
IL-1B inflam inh = inflammasome signaling inhibition, IL-1 beta readout | activity change, % at 57.5 µM | AID 743279 | THP-1 LPS/ATP IL-1B secretion, AlphaLISA, 16 h; hits give low values | 360,000 tested, 4.7% active; in the data active means activity change below about -50%; inconclusive means mostly about -30% to -49%
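THP-1 cells pretreated 1 hr with compounds (up to 57.5 uM final), then stimulated with LPS (250 ng/mL final) plus ATP (1.25 mM final); secreted IL-1B measured by AlphaLISA after 16 hr, decreased signal indicating inhibition.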
KB-3-1 cytotox = kills parental KB-3-1 adenocarcinoma cells; KB-3-1 viability, CellTiter-Glo ATP luminescence, 72 h; Potency, µM (doses to about 46.1 µM), usual class: cytotoxic; 400,000 tested, 1.4% active; further: nearly all actives have a fitted effect of over 60% in size
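Parental KB-3-1 adenocarcinoma cells in phenol-red-free DMEM with 10% FBS were pin-treated with compounds at several concentrations, incubated 72 h at 37 °C, and viability read by CellTiter-Glo luminescence; concentration-effect curves were fitted after normalization.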
Each line names hits and unclear results; the compound was inactive in the other large screens. Rows were chosen to be rich in hits. Some 8.8% of all compounds tested hit in one or more screens of this group. Unless noted, the call rests on the fitted dose curve; in most records, active means well fitted curve in the direction sought with a large enough effect; inconclusive means small, poorly fitted or top-dose-only effect, or another doubt; inactive means no such curve, though single readings can be large; an effect the other way counts as inactive or inconclusive.

CCOC(=O)C1=C(C)NC(c2cccs2)C(=O)N1 (configuration not stated)	none
CCCCN1C(=O)C(CC(=O)NCC2CCCCC2)CC(C(=O)N2CCOCC2)=C1C (configuration not stated)	none
COc1cccc(-n2c(CN3CCN(c4cccc(C)c4)C(C)C3)nc3ccc([N+](=O)[O-])cc3c2=O)c1 (configuration not stated)	none
Fc1ccc(CNc2ncccn2)cc1	none
COCCN(C(=O)c1ccc(COc2ccccc2)o1)c1c(N)n(CC(C)C)c(=O)[nH]c1=O	none
Nc1nc2[nH]cc(CCc3ccc(C(=O)N[C@@H](CCC(=O)O)C(=O)O)cc3)c2c(=O)[nH]1	none (no result: HT1080 IDH1KD tx, HT1080-NT tox, IL-1B inflam inh)
CCC(=O)N1CCc2cc(Br)cc(S(=O)(=O)CCC(=O)Nc3cccc(C)c3C)c21	none (no result: HT1080 IDH1KD tx, HT1080-NT tox, IL-1B inflam inh)
O=C(CS(=O)(=O)c1cn(Cc2cccc(F)c2)c2ccccc12)N1CCOCC1	KB-V1 cytotox 23µM
CCOc1ccccc1NC(=O)/C=C/c1ccccc1[N+](=O)[O-]	KB-V1 cytotox inconclusive, IL-1B inflam inh -69
CN(C)C1CCN(Cc2cc(COCc3ccccc3)c3cccnc3c2O)C1 (configuration not stated)	KB-3-1 cytotox inconclusive (no result: HT1080 IDH1KD tx, HT1080-NT tox, IL-1B inflam inh)
N#Cc1ccccc1OCCCN1CCC(C(O)(c2ccccc2)c2ccccc2)CC1	HT1080 IDH1KD tx inconclusive, HT1080-NT tox inconclusive, KB-V1 cytotox 23µM, IL-1B inflam inh inconclusive, KB-3-1 cytotox inconclusive
CC(=O)N/N=C/c1ccc(OCCOc2ccc(Br)cc2)cc1	none
O=C(CCl)N(CCCNC(=O)C(F)(F)F)c1ccc([N+](=O)[O-])cc1	HT1080 IDH1KD tx 7.3µM, HT1080-NT tox 21µM, IL-1B inflam inh -101
Cc1cc(=O)oc2cc(OCC(=O)OCC(=O)N3CCC(C)CC3)ccc12	IL-1B inflam inh -60
CCC(=O)N1CCN(c2ccc(NC(=O)COc3ccc(C)cc3C)cc2)CC1	HT1080 IDH1KD tx inconclusive
Nc1nonc1-c1noc(COc2ccccc2Cl)n1	IL-1B inflam inh -57
CCn1cc(C(=O)NCc2cccc(F)c2)c(=O)c2cc(F)c(N3CCN(C(=O)c4ccco4)CC3)cc21	HT1080 IDH1KD tx 23µM, HT1080-NT tox 13µM, KB-V1 cytotox inconclusive, IL-1B inflam inh -54, KB-3-1 cytotox inconclusive
COc1cccc(CN(C)C(=O)c2cccc(S(=O)(=O)N3CCN(Cc4ccccc4)CC3)c2)c1OC	HT1080-NT tox inconclusive, KB-V1 cytotox inconclusive, KB-3-1 cytotox inconclusive
CN(c1cccc(NS(=O)(=O)c2cccs2)c1)S(C)(=O)=O	none
COc1cccc(OCCc2c(C)n[nH]c2C)c1	KB-V1 cytotox 20.6µM, KB-3-1 cytotox inconclusive
Cc1c(C(=O)NCc2ccc(C(F)(F)F)cc2)sc(=O)n1Cc1cccc(F)c1	HT1080 IDH1KD tx inconclusive, HT1080-NT tox inconclusive, KB-V1 cytotox inconclusive, KB-3-1 cytotox inconclusive
CC(=O)N1c2ccc(S(=O)(=O)N3CCCC(C(=O)N4CCC(C)CC4)C3)cc2CC1C (configuration not stated)	KB-V1 cytotox 21µM
CCN1/C(=C/c2ccc3cc(C)ccc3[n+]2CC)Sc2cc(C)c(C)cc21	HT1080 IDH1KD tx 11.6µM, HT1080-NT tox 18.4µM, KB-V1 cytotox inconclusive, IL-1B inflam inh -98.0, KB-3-1 cytotox 1.84µM
COC(=O)c1sccc1NC(=O)c1cc2c(s1)CCCC2	KB-V1 cytotox 14.6µM
COc1ccccc1OCCCCN1CCC(C)CC1	none
CCCCc1c(C)nc(Nc2ccc(OC)cc2)[nH]c1=O	KB-V1 cytotox 23.1µM
CCOC(=O)c1nnn(-c2nonc2-n2cccc2)c1CN1CCC(C)CC1	IL-1B inflam inh inconclusive
Cn1c(=O)n(C)c2cc([N+](=O)[O-])c(N3CCN(C(=O)c4ccccc4Br)CC3)cc21	HT1080-NT tox inconclusive, IL-1B inflam inh inconclusive
CC(C)(C)S(=O)(=O)N1C[C@@H]2CC/C=C\C/C=C\2[C@H]1CCO	none
O=C(Nc1ccc2c(c1)OCCO2)C(c1ccncc1)n1c(=O)c(-c2cc3ccccc3[nH]2)nc2ccccc21 (configuration not stated)	HT1080 IDH1KD tx inconclusive, HT1080-NT tox inconclusive
O=C(NCC(=O)N(CC1CCCO1)C1(C(=O)NC2CCCC2)CCCCC1)c1ccccc1 (configuration not stated)	KB-V1 cytotox 14.6µM
CCOc1ccc(S(=O)(=O)N2CCCC(C(=O)N3CCCC3)C2)cc1 (configuration not stated)	none (no result: KB-V1 cytotox, KB-3-1 cytotox)
